The values that follow come from PubChem BioAssay AID686971 (National Center for Advancing Translational Sciences (NCATS), 2013).

Among all 360,000 compounds or so, about 7,500 (2.1%) were called active. Roughly 8% stayed inconclusive and do not appear here. Calls come from the whole dose curve; as a rule, active = well fitted cell-killing curve with a large enough effect; inconclusive = small, poorly fitted or top-dose-only effect, or effect the other way, or another doubt; inactive = no such curve, though single readings can be large or run the other way. The entries come from a sample that favours actives as a whole. Entries that show only a call come without a potency.
Potency is the fitted concentration of half-maximal effect.

A short description of the assay: qHTS for induction of synthetic lethality in tumor cells producing 2HG: qHTS for the HT-1080-IDH1KD cell line. The note with it: HT-1080 IDH1 knockdown viability, ATP luminescence, 48 h; series mostly up to 46.1 µM. The method in brief: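 Assay cells: HT-1080 with IDH1 knockdown, 750 per well, RPMI/5% FBS. Exposure: 48 h at 37 °C following 2 h pre-incubation. Read: CellTiter-Glo luminescence; fitted concentration-response, curve class assigned.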
`CC(=O)N(Cc1cc(=O)[nH]c2ccccc12)c1ccc(C)cc1C`: the Potency result is “inactive”.

Consider `COc1cccc(OCCOc2cccc(/C=N/n3cnnc3)c2)c1`, for which the Potency entry is “inactive”. For the compound `COc1ccc(S(=O)(=O)/N=C2\C=C(NS(=O)(=O)c3ccccc3)C(=O)c3ccccc32)cc1`, the Potency is 20.6 µM (active). The result for `CC(Sc1ccc(S(=O)(=O)N2CCN(C)CC2)cn1)C(=O)NC1CCCC(C)C1C` (stereo not given) reads “inactive”; that for `O=C(Nc1ccc2c(c1)OCCO2)c1ccoc1`, “inactive”. The result for `C[C@H]1NS(=O)(=O)c2cc(Cl)ccc2O[C@@H]1c1ccccc1` reads “inactive”; that for `CCOC(=O)/C(=N\Nc1ccccc1Cl)N(C)C1CCS(=O)(=O)C1` (stereo not given), “inactive”.

Turning to `COc1ccc(NC(=O)CSc2nnnn2-c2cccc(OC)c2)cc1`, the Potency result is “inactive”. To `CCNC(=S)Nc1ccc(OC(F)(F)F)cc1` belongs “inactive”; to `COCCNc1nc(Nc2ccccc2Cl)c2sc(-c3ccccc3)cc2n1`, “inactive”; to `CC1(C)NC(=O)N(CC(=O)Nc2ccc(-c3ccccc3)cc2)C1=O`, “inactive”. To `CC(=O)Nc1ccc(SCC(=O)NC(=O)c2ccc(Cl)cc2)cc1` belongs “inactive”; to `C[C@@H]1CN([C@H](C)CO)C(=O)c2cc(Br)cnc2O[C@@H]1CN(C)Cc1cncnc1`, “inactive”. In the case of `Cc1ccc2nc(-c3ccccn3)cc(C(=O)Nc3ccc4c(c3)OCO4)c2c1`, the Potency entry is “inactive”. The result for `Nc1nonc1-n1nnc(C(=O)N/N=C/c2ccccc2O)c1CN1CCCC1` reads 14.6 µM (active). Regarding `COc1cc2nc(N3CCCN(C)CC3)nc(NC(C)C)c2cc1OC`, the Potency entry was “inactive”. The result for `COc1ccc(NC(=O)C[C@H]2C(=O)N(CCc3ccccc3)C[C@@H]2C)cc1` reads “inactive”; that for `COc1ccc(C(C#N)=C2C=CC(=NO)c3ccccc32)cc1`, 0.517 µM (active); that for `Cc1ccc(-c2nn(-c3ccccc3)cc2C(=O)Nc2cccc(S(=O)(=O)N3CCOCC3)c2)cc1`, “inactive”. The result for `Cc1ccc(OCC(=O)OC(C)CN(C)Cc2ccccc2)cc1` (stereo not given) reads “inactive”; that for `COc1ccc(-c2nc3ccccc3c(=O)n2CCc2ccc(O)cc2)cc1`, “inactive”; that for `COc1ccc(S(=O)(=O)NCCCc2ccccc2)cc1`, “inactive”. To `Oc1ccc(Br)cc1/C=N/Nc1ccccn1` belongs 6.51 µM (active); to `CCOC(=O)C1CCN(C(=O)Nc2ccc(C)c(Cl)c2)CC1`, “inactive”.

On to `CC(C)(C)c1ccc(C(=O)NCC(=O)OCN2C(=O)c3ccccc3C2=O)cc1`, for which the Potency entry was “inactive”.

As for `CC1CC(C)CN(CCOc2cccc3ccccc23)C1` (stereo not given), the Potency entry is “inactive”.

In the case of `O=C1/C(=C\c2cccnc2)CN(Cc2ccccc2)C/C1=C\c1cccnc1`, the Potency was 1.84 µM (active). The result for `COC(=O)C[C@@H]1C=C[C@@H](NC(=O)c2ccc3c(c2)OCO3)[C@@H](CO)O1` reads “inactive”; that for `O=C(NCc1cccnc1)Nc1ccccc1F`, “inactive”; that for `C=CCn1c(Cn2nnc3ccccc32)nnc1SCC(=O)N/N=C/c1cc(Br)cc(OC)c1O`, “inactive”. To `CCCOC(=O)c1[nH]c2c(c1C)C(=O)CC(c1cccs1)C2` (stereo not given) belongs 0.651 µM (active). To `CC(CN1CCOCC1)OC(=O)c1ccc(Cl)cc1Cl` (stereo not given) belongs “inactive”; to `COc1ccc(/C=C/C(=O)N2CCCC2)cc1OC`, “inactive”; to `Cc1cccc(S(=O)(=O)N(C)C[C@H]2OCc3cnnn3CCCC(=O)N([C@@H](C)CO)C[C@H]2C)c1`, “inactive”. Take `C[C@H]1CN([C@@H](C)CO)C(=O)CCCn2cc(nn2)CO[C@@H]1CN(C)S(=O)(=O)c1cccc(C#N)c1`: the Potency result is “inactive”. For the compound `CC1(C(=O)NS(=O)(=O)c2ccc(C#N)cc2)CCN1C(=O)CC1CCCC1` (stereo not given), the Potency result is “inactive”. On to `C/C(=N/Nc1ccc(Cl)cc1)c1cnnc(-c2ccccc2)n1`, for which the Potency entry is “inactive”. To `CCOC(=O)[C@]12CCC=C1N(Cc1ccccc1)C(=O)[C@H](CC(=O)N1CCCC1)C2` belongs “inactive”. The result for `CCc1ccc(NC(=O)Cn2nnc(C(=O)NCc3ccc(OC)cc3)c2N)cc1` reads “inactive”; that for `Cc1occc1C(=O)NNC(=S)NCC(C)C`, “inactive”; that for `CC(C)(C(=O)N1CCC1(C)C(=O)NS(=O)(=O)c1ccc(Br)cc1)c1ccccc1` (stereo not given), “inactive”.

Take `CCOc1cc(-c2cc(-c3ccc(NC(C)=O)cc3)nc(N)c2C#N)ccc1O`: the Potency result was “inactive”. The result for `CC(=O)Nc1ccc(S(=O)(=O)NNC(=O)CCc2ccccc2)cc1` reads “inactive”; that for `OC(c1ccc(F)cc1)c1ncc(-c2cccc(C(F)(F)F)c2)[nH]1` (stereo not given), “inactive”. The result for `OCCc1ccc(NCCc2ccco2)cc1` reads “inactive”; that for `Cc1cccc(C(=O)NC2CCN(CC(=O)Nc3cccc(Cl)c3)CC2)c1`, “inactive”. The result for `COC(=O)[C@]12CCCCC=C1N(Cc1ccco1)C(=O)[C@H](CC(=O)NCCCCc1ccccc1)C2` reads “inactive”.

In the case of `CC1(C)CCSC(/C=C/c2ccccc2)=N1`, the Potency is 25.9 µM (active). As to `CC(C)(C)N1C(=O)c2c(C(=O)OCc3ccccc3)[nH]c(-c3ccccc3)c2C1=O`, the Potency result was “inactive”. The result for `Cc1ccc(-c2csc(-c3cc(C)on3)n2)cc1` reads “inactive”; that for `CCCCCNC(=O)C(c1ccc(OC)cc1)n1c(=O)c(-c2ccccc2)nc2ccccc21` (stereo not given), “inactive”; that for `Cc1cc(C)n2c(NCc3ccccc3)c(CC(C)C)nc2n1`, “inactive”. Take `N#CCSc1ccccc1NC(=O)CN1C(=O)NC(CCc2ccccc2)C1=O` (stereo not given): the Potency result was “inactive”. The result for `COc1ccc(/C=C(\C#N)c2c[nH]c3ccccc23)cc1` reads 0.731 µM (active).

On to `Cc1ccc(-c2cnc(C(O)c3cccc(C)c3C)[nH]2)cc1` (stereo not given), for which the Potency entry is “inactive”. To `COc1ccc(NC(=O)COC(=O)C2COc3ccccc3O2)cc1` (stereo not given) belongs “inactive”; to `COc1ccc2oc(=O)cc(-c3cc4ccccc4o3)c2c1`, “inactive”; to `O=C(NCCc1cccc(F)c1)C1CC(O)CN1C(=O)Nc1ccccc1` (stereo not given), “inactive”. `Cc1ccc(-c2cc(=O)c3ccc(F)cc3[nH]2)cc1`: the Potency entry was “inactive”. The result for `CC1Cc2[nH][nH]c(=O)c2C(C2CC2)O1` (stereo not given) reads “inactive”; that for `C[C@@H]1CC2=C(C(=O)OC(C)(C)O2)[C@@H](C2CC2)O1`, “inactive”.

For `COc1cc(/C=C/C(=O)Nc2ccc(OC)c(S(=O)(=O)N3CCOCC3)c2)ccc1OCC#N`, the Potency entry was “inactive”.

Take `N#Cc1cccc(NC(=O)COC(=O)c2ccccc2C(=O)c2ccc(Cl)c([N+](=O)[O-])c2)c1`: the Potency is 5.17 µM (active). Take `O=C1CCC(C(=O)OCC(=O)Nc2ccc(OC(F)F)cc2)=NN1`: the Potency result was “inactive”. The result for `Cc1cc(OCc2ccc(C(=O)Nc3ccc(C(=O)O)cc3)o2)ccc1Cl` reads 23.1 µM (active); that for `Cn1c(Nc2ccc(F)cc2)nc2cc(-c3ccsc3)sc2c1=O`, “inactive”. To `COc1ccc(CC(=O)NC2CCSc3ccccc32)cc1OC` (stereo not given) belongs “inactive”; to `O=S1(=O)CC(N2CCN(CCO)CC2)CN1Cc1cn(Cc2ccc(Cl)cc2)nn1` (stereo not given), “inactive”; to `CCCCCCCN=C(C)c1ccccc1O`, “inactive”. The result for `COc1ccc(COC(=O)NC(C(=O)O)c2ccccc2)cc1` (stereo not given) reads “inactive”; that for `Cc1[nH]n(C)c(=O)c1C(=O)c1c(-c2c(Cl)cccc2Cl)noc1C`, 16.4 µM (active); that for `O=C(Nc1cccc2cccnc12)c1ccc2sc([C@H]3C[C@H](O)[C@@H](CO)O3)nc2c1`, “inactive”.

For the compound `Cc1cc(Cl)ccc1-c1nc(NCCN(C)C)nc2ccsc12`, the Potency was 23.1 µM (active). As to `COc1ccc(NC(=O)CN(C)C(=O)c2ccc(COc3ccccc3)o2)cc1`, the Potency result is “inactive”. As for `COC(=O)c1ccc(NCC(=O)c2ccccc2)cc1`, the Potency result is “inactive”. `COc1ccc(-c2nnc(SC(C)C(=O)NC3CC3)o2)cc1` (stereo not given): the Potency entry is “inactive”. Turning to `COc1cccc(/C=N/Nc2cc(C)nc(-c3ccccc3O)n2)c1O`, the Potency was 6.51 µM (active). The result for `CCOC(=O)c1c(C(C#N)C#N)cc(C)nc1C` reads “inactive”; that for `C/C(=N/NC(=O)CCc1ccccc1)c1ccco1`, “inactive”. In the case of `COc1ccc(CNC(=O)Cc2ccc(-c3ccccc3)cc2)cc1OC`, the Potency is 14.6 µM (active).

Consider `COc1ccc(Nc2cc(=O)oc3ccccc23)cc1`, for which the Potency is 5.8 µM (active). In the case of `CCCNC(=O)c1cc2c(c(-c3cccc(-c4ccc(C#N)cc4)c3)n1)[C@@H](CCO)N(C(=O)CC)C2`, the Potency result was “inactive”. Turning to `Fc1ccc(NC(=S)N2CCc3[nH]c4ccccc4c3C2)cc1`, the Potency result was “inactive”. To `CN(Cc1ccc(C(F)(F)F)cc1)C(=O)[C@H]1O[C@@H](n2cnc3c(N)ncnc32)[C@H](O)[C@@H]1O` belongs “inactive”; to `C=C1C(=O)OC2C1CCC(C)=CCCC1(C)OC21` (stereo not given), 11.6 µM (active). Turning to `COC(=O)Cc1ccc(OCC(=O)Nc2ccc(OC(F)(F)F)cc2)cc1`, the Potency entry was “inactive”. To `COCC1CCCCN1C(=O)c1cc(COc2ccc(C)c(C)c2)on1` (stereo not given) belongs “inactive”. To `COc1ccc(Cn2c(=O)[nH]c3cc(C(=O)N4CCN(C(=O)c5ccco5)CC4)ccc3c2=O)cc1` belongs “inactive”. In the case of `COc1ccc(C(=O)NCC2CCCO2)cc1S(=O)(=O)NCc1ccc(Cl)cc1` (stereo not given), the Potency entry was “inactive”.

Take `O=C(NCCC1=CCCCC1)C1CCN(Cc2cnn(-c3ccccc3)c2-n2cccc2)CC1`: the Potency is 25.9 µM (active). With `COC(=O)c1ccc2nc(-c3ccc(C)cc3)c(Cc3ccc(OC)cc3C)n2c1`, the Potency entry was “inactive”. The result for `CCC1(C)Cc2c(sc3[nH]c(=S)n(Cc4ccccc4)c(=O)c23)CO1` (stereo not given) reads 14.6 µM (active). For `O=C(Nc1cccc(-c2cscn2)c1)C1CCN(Cc2ccsc2)CC1`, the Potency result was “inactive”. To `Cc1ccc(CS(=O)(=O)c2ncc(Cl)c(C(=O)Nc3nnc(C)s3)n2)cc1` belongs 20.6 µM (active). On to `COc1ccc(C(=O)Nc2ccccc2C(=O)N/N=C/c2ccc(O)c(OC)c2)cc1`, for which the Potency is 6.51 µM (active).
